Experimental data: paper PMC5540273 (PLoS ONE, 2017)

How the values were obtained:
Details in all cases: concentration: 1 μM, replicates: in singlicate; n = 1
NEK11 = test system: NEK11
NEK1 = test system: NEK1
NEK2 = test system: NEK2
NEK3 = test system: NEK3
NEK4 = test system: NEK4
NEK5 = test system: NEK5
NEK6 = test system: NEK6
NEK7 = test system: NEK7
NEK9 = test system: NEK9
NIK = test system: T1, NIK
T1 construct: gene MAP3K14
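Further: KINOMEscan kinase panel screen.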

Row | SMILES | %Inh (NEK11) | %Inh (NEK1) | %Inh (NEK2) | %Inh (NEK3) | %Inh (NEK4) | %Inh (NEK5) | %Inh (NEK6) | %Inh (NEK7) | %Inh (NEK9) | %Inh (NIK)
1 | CN(c1ccc(NC(=O)N2CCN(CCCN3CCOCC3)CC2)cc1)c1ccnc(Nc2ccc(CS(C)(=O)=O)cc2)n1.Cl [GW830899] | 0% | 0% | 14% | 9% | 0% | 3% | 14% | 0% | 0% | 0%
2 | CC(C)NCC(Cc1ccccc1)NC(=O)c1cc(Br)c(-c2ccnc3[nH]ccc23)s1.Cl.Cl (centres unmarked) [GSK1383281] | 0% | 91.9% | 13% | 16% | 0% | 68% | 0% | 0% | 0% | 0%
3 | COc1cccc(-c2nc(-c3ccccc3)[nH]c2-c2ccncc2)c1 [SB-610250] | 26% | 100% | 0% | 11% | 16% | 1% | 4% | 0% | 4% | 0%
4 | c1ccc(Oc2ccc(Nc3ccnc4cc(-c5ccc(CN6CCCCC6)o5)ccc34)cc2)nc1 [GW567143] | 0% | 0% | 0% | 0% | 25% | 0% | 0% | 0% | 2% | 6%
5 | Cc1ccccc1CC(=O)N1CCc2cc(-c3cn(C)c4ncnc(N)c34)ccc21 [GSK2603346] | 58% | 89% | 97% | 0% | 29% | 34% | 0% | 0% | 0% | 21%
6 | Cc1ccc(O)cc1Nc1ccnc2cc(-c3ccc(CN4CCCCC4)o3)ccc12 [GW557777] | 0% | 0% | 11% | 3% | 0% | 0% | 0% | 9% | 0% | 0%
7 | COc1ccc(C)c(Nc2ccnc(Nc3ccc(-c4cnc[nH]4)cc3)n2)c1.Cl [GW784041] | 0% | 0% | 2% | 7% | 0% | 14% | 0% | 4% | 0% | 0%
8 | COc1cc(Nc2nccc(N3CCC(NS(=O)(=O)c4ccc(NC(C)=O)cc4)CC3)n2)cc(OC)c1OC [GSK1379825] | 0% | 83% | 1% | 89% | 3% | 100% | 62% | 86% | 45% | 26%
